Assay results: the supplement of paper PMC7411054
Structures can show the parent of a compound that is named as a salt.

How the values were obtained:
Conditions in all cases: treatment time: 24 h
A549-ACTB-RAB5A [1] = test: lowest phenotypically active concentration; higher = less potent
Outline: (§1)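 After 24 h at 0.3, 1, 3 or 9 µM, with four wells per treatment, fifteen gene-edited A549, HepG2 and WPMY1 reporter lines carrying BFP, GFP and RFP/FusionRed were imaged live. Each well's live-cell features were expressed relative to solvent control wells. Deviation required ≥3 of 4 wells past the 95th percentile of control Euclidean distances, and reproducibility a median replicate Pearson correlation over the 95th percentile of non-replicates. Phenotypic activity rested on both.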

A549-CANX-COX4 [2] = test: as above
Outline: as §1

A549-GM130-SQSTM1 [3] = test: as above
Outline: as §1

A549-TP53BP1-CLTA [4] = test: as above
Outline: as §1

A549-TUBA1B-RELA [5] = test: as above
Outline: as §1

HepG2-TP53BP1-CLTA [6] = test: as above
Outline: as §1

A549-ACTB-RAB5A [7] = test: phenotypically active (imaging signature differs from DMSO and reproducible) at any of 0.3-9 uM (binary (1 = active, 0 = inactive)); higher = active
Outline: as §1

A549-CANX-COX4 [8] = test: as above
Outline: as §1

A549-GM130-SQSTM1 [9] = test: as above
Outline: as §1

A549-TP53BP1-CLTA [10] = test: as above
Outline: as §1

A549-TUBA1B-RELA [11] = test: as above
Outline: as §1

HepG2-ACTB-RAB5A = test: as above
Outline: as §1

HepG2-CANX-COX4 = test: as above
Outline: as §1

HepG2-GM130-SQSTM1 = test: as above
Outline: as §1

HepG2-TP53BP1-CLTA [12] = test: as above
Outline: as §1

HepG2-TUBA1B-RELA = test: as above
Outline: as §1

WPMY1-CANX-COX4 = test: as above
Outline: as §1

WPMY1-GM130-SQSTM1 = test: as above
Outline: as §1

WPMY1-TP53BP1-CLTA = test: as above
Outline: as §1

WPMY1-TUBA1B-RELA = test: as above
Outline: as §1

Structure (SMILES)	lowest phenotypically active concentration (A549-ACTB-RAB5A [1]) [µM]	lowest phenotypically active concentration (A549-CANX-COX4 [2]) [µM]	lowest phenotypically active concentration (A549-GM130-SQSTM1 [3]) [µM]	lowest phenotypically active concentration (A549-TP53BP1-CLTA [4]) [µM]	lowest phenotypically active concentration (A549-TUBA1B-RELA [5]) [µM]	lowest phenotypically active concentration (HepG2-TP53BP1-CLTA [6]) [µM]	phenotypically active (A549-ACTB-RAB5A [7])	phenotypically active (A549-CANX-COX4 [8])	phenotypically active (A549-GM130-SQSTM1 [9])	phenotypically active (A549-TP53BP1-CLTA [10])	phenotypically active (A549-TUBA1B-RELA [11])	phenotypically active (HepG2-ACTB-RAB5A)	phenotypically active (HepG2-CANX-COX4)	phenotypically active (HepG2-GM130-SQSTM1)	phenotypically active (HepG2-TP53BP1-CLTA [12])	phenotypically active (HepG2-TUBA1B-RELA)	phenotypically active (WPMY1-CANX-COX4)	phenotypically active (WPMY1-GM130-SQSTM1)	phenotypically active (WPMY1-TP53BP1-CLTA)	phenotypically active (WPMY1-TUBA1B-RELA)
Cc1ccc([N+](=O)[O-])cc1S(=O)(=O)N(C)/N=C/c1cnc2ccc(Br)cn12	≤ 0.3	≤ 0.3	≤ 0.3	≤ 0.3	≤ 0.3	≤ 0.3	1 (active)	1 (active)	1 (active)	1 (active)	1 (active)	1 (active)	1 (active)	1 (active)	1 (active)	1 (active)	1 (active)	1 (active)	1 (active)	1 (active)
Cc1cnc(NC(=O)Nc2cc(Br)c(C)cc2OC[C@@H]2CNCCO2)cn1	3	3	3	1	1	1	1 (active)	1 (active)	1 (active)	1 (active)	1 (active)	1 (active)	1 (active)	1 (active)	1 (active)	1 (active)	1 (active)	1 (active)	1 (active)	1 (active)
CCC1(O)CC2CN(CCc3c([nH]c4ccccc34)C(C(=O)OC)(c3cc4c(cc3OC)N(C)C3C(O)(C(=O)OC)C(OC(C)=O)C5(CC)C=CCN6CCC43C65)C2)C1 (stereo not given) [Vinblastine sulfate]	≤ 0.3	≤ 0.3	≤ 0.3	≤ 0.3	≤ 0.3	1	1 (active)	1 (active)	1 (active)	1 (active)	1 (active)	1 (active)	1 (active)	1 (active)	1 (active)	1 (active)	1 (active)	1 (active)	1 (active)	1 (active)
Clc1ccc(N/N=C(\c2ccccc2)c2ccccn2)nc1	1	3	≤ 0.3	3	≤ 0.3	≤ 0.3	1 (active)	1 (active)	1 (active)	1 (active)	1 (active)	1 (active)	1 (active)	1 (active)	1 (active)	1 (active)	1 (active)	1 (active)	1 (active)	1 (active)
Nc1nc(Cl)nc2c1ncn2[C@@H]1O[C@H](CO)[C@@H](O)[C@@H]1F [clofarabine]	1	≤ 0.3	1	1	1	≤ 0.3	1 (active)	1 (active)	1 (active)	1 (active)	1 (active)	1 (active)	1 (active)	1 (active)	1 (active)	1 (active)	1 (active)	1 (active)	1 (active)	1 (active)
